This note sets out measurements from PubChem BioAssay (Tox21).

“And” between values parts separate entries of the source, which are not always exact repeats. Equal entries are not always repeated. Inconclusive results are not listed. The source made the active and inactive calls. Unless noted, calls follow the shape of the dose curve; as a rule, active = well fitted curve in the direction sought with a large enough effect in the repeat runs; inconclusive = weak or mixed curves; inactive = no such curve, though single readings can be large; an effect the other way counts as inactive or inconclusive.

The target in assay [1] is Bile acid receptor (Homo sapiens) (UniProt Q96RI1). Put plainly: qHTS assay to identify small molecule antagonists of the farnesoid-X-receptor (FXR) signaling pathway (AID 743217; active = well fitted inhibition curve with a large enough effect in the signal ratio in the repeat runs, not every such curve was filed as active; the % refers to the signal ratio; also: potency is read from the fitted curve at half-maximal effect). An outline of the steps:
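GeneBLAzer FXR-UAS-bla HEK 293T, CDCA-stimulated (50 uM final). Compound treatment 16 h, 37 °C. Detection: beta-lactamase cleavage of B/G FRET substrate, fluorescence.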
A general note: In qHTS, concentration-response curves come from the screen itself.

Assay [2] is described as follows: qHTS assay to identify small molecule agonists of the farnesoid-X-receptor (FXR) signaling pathway - cell viability counter screen (AID 743218). Also: nearly all actives have a fitted effect of over 45% in size. Also: potency is read from the fitted curve at half-maximal effect. The method in brief:
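Parallel cytotoxicity test: compound-treated (16 h, 37 C) HEK 293T FXR-bla reporter cells were lysed with CellTiter-Glo and luminescence recorded.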

Assay [3] can be described thus: qHTS assay to identify small molecule agonists of the vitamin D receptor (VDR) signaling pathway - cell viability counter screen (AID 743224). Also: nearly all actives have a fitted effect of over 50% in size. Also: potency is read from the fitted curve at half-maximal effect. An outline of the steps:
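Plated VDR-bla cells (4 h, 37C) received compound, incubated 16 h, then LiveBLAzer substrate 2 h RT; CellTiter-Glo added afterwards, luminescence read at 30 min.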

Assay [4] is described as follows: qHTS assay to identify small molecule antagonists of the vitamin D receptor (VDR) signaling pathway - cell viability counter screen (AID 743225). Also: nearly all actives have a fitted effect of over 50% in size. Also: potency is read from the fitted curve at half-maximal effect. The method in brief:
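Cells (VDR-UAS-bla HEK 293T) are plated, rested 4 h at 37C, dosed with compound and 3 nM final 1-alpha,25-dihydroxy vitamin D3, and incubated 16 h. Viability is taken from CellTiter-Glo luminescence in the reporter wells.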

A short description of assay [5]: qHTS assay to identify small molecule agonists of the NFkB signaling pathway - cell viability counter screen (AID 1159515; calls by dose curve; also: nearly all actives have a fitted effect of over 55% in size; also: potency is read from the fitted curve at half-maximal effect). An outline of the steps: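 Using the same wells as the NFkB reporter read, ME-180 NFkB-bla cells given compounds for 5 hr were assessed for viability via CellTiter-Glo, with luminescence taken after a 30 min room-temperature incubation.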
A short description of assay [6]: qHTS assay to identify small molecule agonists of the endoplasmic reticulum stress response signaling pathway - cell viability counter screen (AID 1159517; calls by dose curve; also: nearly all actives have a fitted effect of over 50% in size; also: potency is read from the fitted curve at half-maximal effect). The method in brief: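 Luminescence readout: CellTiter-Glo, 30 min RT, same wells as the ESRE-bla reporter read. HeLa ESRE-bla, 1,500 cells/well, o/n 37 C; cpd 5 hr 37 C/5% CO2.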
Assay [7] in a line: qHTS assay to identify small molecule antagonists of the retinoid-related orphan receptor gamma (ROR-gamma) signaling pathway - cell viability counter screen (AID 1159520). Also: nearly all actives have a fitted effect of over 50% in size. Also: potency is read from the fitted curve at half-maximal effect. The method in brief: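 Tet-on ROR gamma CHO cells (1,000/well) were plated 4 hr, given compounds in DMSO for 2 hr at 37 C, then induced with 1 uM final doxycycline for 16 hr. Viability was read as ATP by CellTiter-Glo luminescence after 30 min.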

A short description of assay [8]: qHTS assay to identify small molecule agonists of the AP-1 signaling pathway - cell viability counter screen (AID 1159525; calls by dose curve; also: nearly all actives have a fitted effect of over 55% in size; also: potency is read from the fitted curve at half-maximal effect). An outline of the steps: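 ME-180 AP-1-bla, 2500 cells/well, Opti-MEM + 0.5% dialyzed FBS; overnight 37 °C; cpd 15-pt titration, 5 h 37 °C; CellTiter-Glo 30 min RT; luminescence read; normalised to TOAB and DMSO controls.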
Assay [9] can be described thus: qHTS assay to identify small molecule agonists of the peroxisome proliferator-activated receptor delta (PPARd) signaling pathway - cell viability counter screen (AID 743211). Also: nearly all actives have a fitted effect of over 55% in size. Also: potency is read from the fitted curve at half-maximal effect. An outline of the steps: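 Viability of GeneBLAzer PPARd UAS-bla HEK293H cells was assessed after 17 h compound incubation at 37C, using CellTiter-Glo reagent added after the reporter read and luminescence recorded 30 min later.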

Assay [10] can be described thus: qHTS assay to identify small molecule antagonists of the farnesoid-X-receptor (FXR) signaling pathway - cell viability counter screen (AID 743221; active = well fitted cell-killing curve with a large enough effect in the repeat runs, not every such curve was filed as active; also: nearly all actives have a fitted effect of over 50% in size; also: potency is read from the fitted curve at half-maximal effect). An outline of the steps: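 Quantitative HTS of the Tox21 10K library run in parallel with the beta-lactamase reporter read. HEK 293T cells carrying a UAS-driven bla reporter got compound and 50 uM CDCA (final) for 16 h; ATP-based luminescence followed.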

The target of assay [11] is Nuclear receptor ROR-gamma (Homo sapiens) (UniProt P51449). Put plainly: qHTS assay to identify small molecule antagonists of the retinoid-related orphan receptor gamma (ROR-gamma) signaling pathway (AID 1159521). An outline of the steps:
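RORγ antagonism is scored from reduced reporter luminescence in Tet-on CHO cells. Induction used 1 uM final doxycycline hyclate for 16 h at 37 C, following a 2 h compound exposure.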

Assay [12] in a line: qHTS assay to identify small molecule antagonists of the peroxisome proliferator-activated receptor delta (PPARd) signaling pathway - cell viability counter screen (AID 743213). Also: nearly all actives have a fitted effect of over 50% in size. Also: potency is read from the fitted curve at half-maximal effect. The method in brief:
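Agonist-stimulated (L165041, 300 nM final) HEK293H PPARd UAS-bla cells are exposed to compounds for 17 h at 37 C, and ATP-based luminescence (CellTiter-Glo) from the same wells reports cytotoxicity.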

For assay [13], the target named is Bile acid receptor (Homo sapiens) (UniProt Q96RI1). As to the kind of experiment: qHTS assay to identify small molecule agonists of the farnesoid-X-receptor (FXR) signaling pathway (AID 743220; active = well fitted activation curve with a large enough effect in the signal ratio in the repeat runs, not every such curve was filed as active; the % refers to the signal ratio). The method in brief: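 Beta-lactamase reporter under UAS control in GeneBLAzer FXR HEK 293T cells (5000/well) measured with LiveBLAzer FRET substrate after 2 h at room temperature. Compound exposure lasted 16 h at 37C.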

In assay [14] the target is Vitamin D3 receptor (Homo sapiens) (UniProt P11473). As to the kind of experiment: qHTS assay to identify small molecule agonists of the vitamin D receptor (VDR) signaling pathway (AID 743222; calls by dose curve). An outline of the steps: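 In VDR-bla cells, compound-induced beta-lactamase expression is quantified by FRET substrate fluorescence. Treatment lasts 16 h at 37C; substrate develops 2 h at room temperature.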

For assay [15], the target named is Peroxisome proliferator-activated receptor delta (Homo sapiens) (UniProt Q03181). As to the kind of experiment: qHTS assay to identify small molecule agonists of the peroxisome proliferator-activated receptor delta (PPARd) signaling pathway (AID 743212; calls by dose curve). The method in brief: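 GeneBLAzer PPARd UAS-bla HEK293H cells (beta-lactamase reporter under UAS control), plated and rested 5 h at 37 C, then exposed to compounds in DMSO at 37 C; LiveBLAzer B/G FRET substrate added, 2 h room temperature, fluorescence read.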

Assay [16] has the same target. Put plainly: qHTS assay to identify small molecule antagonists of the peroxisome proliferator-activated receptor delta (PPARd) signaling pathway (AID 743215; active = well fitted inhibition curve with a large enough effect in the signal ratio in the repeat runs, not every such curve was filed as active; the % refers to the signal ratio; also: series mostly up to about 62 µM). The method in brief: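 HEK293H UAS-bla, PPARd; agonist L165041 300 nM final with cpd in DMSO; 37 C 17 h; FRET substrate, RT 2 h; fluorescence intensity.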
Assay [17] has as its target Vitamin D3 receptor (Homo sapiens) (UniProt P11473). Put plainly: qHTS assay to identify small molecule antagonists of the vitamin D receptor (VDR) signaling pathway (AID 743223; active = well fitted inhibition curve with a large enough effect in the signal ratio in the repeat runs, not every such curve was filed as active; the % refers to the signal ratio). An outline of the steps:
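Fluorescence from LiveBLAzer B/G FRET substrate, read after 2 h at room temperature, reflects beta-lactamase reporter activity in VDR-bla cells treated 16 h at 37C with compounds and agonist 1alpha,25-dihydroxyvitamin D3 (3 nM final).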

The nature of assay [18]: qHTS assay to identify small molecule agonists of the AP-1 signaling pathway (AID 1159526; calls by dose curve).
For assay [19], the target named is Retinoic acid receptor RXR-alpha (Homo sapiens) (UniProt P19793). Put plainly: qHTS assay to identify small molecule agonists of the RXR signaling pathway (AID 1159527; calls by dose curve; also: nearly all actives have a fitted effect of over 35% in size). An outline of the steps: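 qHTS of the Tox21 10K library in GeneBLAzer RXR-alpha HEK 293T cells carrying a beta-lactamase reporter […]; 16 hr treatment, 9-cis retinoic acid as agonist control, FRET read-out.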
Chain of Retinoic acid receptor RXR-alpha (Homo sapiens) (P19793 whole entry, looked up): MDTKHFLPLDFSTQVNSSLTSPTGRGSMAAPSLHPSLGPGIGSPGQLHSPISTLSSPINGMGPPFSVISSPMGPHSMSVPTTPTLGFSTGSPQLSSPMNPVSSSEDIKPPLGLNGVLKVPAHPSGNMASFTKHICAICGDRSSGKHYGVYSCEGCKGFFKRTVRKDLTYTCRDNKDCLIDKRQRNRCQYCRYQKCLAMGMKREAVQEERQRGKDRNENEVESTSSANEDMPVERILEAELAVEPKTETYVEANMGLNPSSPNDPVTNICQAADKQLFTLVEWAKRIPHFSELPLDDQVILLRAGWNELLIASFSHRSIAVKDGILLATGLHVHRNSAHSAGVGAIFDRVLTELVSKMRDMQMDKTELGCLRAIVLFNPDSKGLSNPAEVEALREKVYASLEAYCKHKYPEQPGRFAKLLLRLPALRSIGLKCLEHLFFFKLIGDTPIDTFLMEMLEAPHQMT

Chain of Bile acid receptor (Homo sapiens) (Q96RI1 whole entry, looked up): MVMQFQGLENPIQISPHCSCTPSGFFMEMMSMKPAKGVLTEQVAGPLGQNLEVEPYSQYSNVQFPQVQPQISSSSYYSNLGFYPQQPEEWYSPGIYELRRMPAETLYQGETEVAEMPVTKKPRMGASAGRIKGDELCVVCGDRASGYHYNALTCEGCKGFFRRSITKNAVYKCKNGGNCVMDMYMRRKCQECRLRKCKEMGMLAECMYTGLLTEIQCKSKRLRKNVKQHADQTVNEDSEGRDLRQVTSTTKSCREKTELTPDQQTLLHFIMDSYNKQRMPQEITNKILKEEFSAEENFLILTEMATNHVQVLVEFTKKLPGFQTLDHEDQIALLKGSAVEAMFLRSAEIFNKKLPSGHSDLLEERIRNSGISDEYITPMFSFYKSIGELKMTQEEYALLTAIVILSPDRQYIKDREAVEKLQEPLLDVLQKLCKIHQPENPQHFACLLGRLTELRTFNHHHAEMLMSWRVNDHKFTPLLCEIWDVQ
Chain of Vitamin D3 receptor (Homo sapiens) (P11473 whole entry, looked up): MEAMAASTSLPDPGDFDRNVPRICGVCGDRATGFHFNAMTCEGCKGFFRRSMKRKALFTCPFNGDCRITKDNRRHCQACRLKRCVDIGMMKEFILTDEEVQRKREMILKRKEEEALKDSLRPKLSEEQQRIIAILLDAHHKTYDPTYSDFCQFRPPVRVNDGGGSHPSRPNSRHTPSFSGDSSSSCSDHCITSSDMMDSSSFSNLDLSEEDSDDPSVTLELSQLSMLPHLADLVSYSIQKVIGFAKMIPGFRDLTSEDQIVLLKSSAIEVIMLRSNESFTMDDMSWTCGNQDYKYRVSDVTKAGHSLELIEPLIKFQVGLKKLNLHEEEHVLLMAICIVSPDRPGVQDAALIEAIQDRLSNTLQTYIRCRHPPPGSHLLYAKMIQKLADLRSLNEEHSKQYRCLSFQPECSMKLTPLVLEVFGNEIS
Chain of Peroxisome proliferator-activated receptor delta (Homo sapiens) (Q03181 whole entry, looked up): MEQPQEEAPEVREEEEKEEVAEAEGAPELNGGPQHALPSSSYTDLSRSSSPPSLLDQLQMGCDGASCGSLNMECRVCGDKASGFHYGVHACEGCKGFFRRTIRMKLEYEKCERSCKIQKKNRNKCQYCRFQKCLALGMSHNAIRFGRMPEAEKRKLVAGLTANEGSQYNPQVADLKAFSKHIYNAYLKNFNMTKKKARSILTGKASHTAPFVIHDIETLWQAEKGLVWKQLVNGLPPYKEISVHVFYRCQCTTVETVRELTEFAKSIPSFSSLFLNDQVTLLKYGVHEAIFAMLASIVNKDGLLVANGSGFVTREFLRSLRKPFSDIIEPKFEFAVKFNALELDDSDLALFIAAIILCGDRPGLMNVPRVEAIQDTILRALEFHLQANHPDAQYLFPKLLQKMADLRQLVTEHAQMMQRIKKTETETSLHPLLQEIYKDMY

Consider `CCCCOCN(C(=O)CCl)c1c(CC)cccc1CC`, for which the Potency result in assay [1], in [2], in assay [4], in assay [5], in assay [6] and in [7] was “inactive” in each case. In addition, the Potency entry in [8] was “inactive”. Besides, in [3], the Potency was 49 µM (active).

With `[CH3][Hg][Cl]`, the Potency was 12.3 µM (active) in assay [9]; 13.8 µM (active) in assay [2]; 38.8 µM (active) in assay [10]; 38.8 µM (active) in assay [3]; 10.9 µM (active) in [5]; 21.8 µM (active) in assay [6]. Further, the Potency in [7] is 4.31 µM (active); in assay [11], 3.05 µM (active).

In the case of `CC(C)[C@H](C(=O)OC(C#N)c1cccc(Oc2ccccc2)c1)c1ccc(OC(F)F)cc1` (stereo not given in full), the Potency result in assay [9], in assay [12], in assay [10], in assay [14], in assay [3] and in assay [4] was “inactive” throughout. Further, the Potency result in [5], in [6], in assay [7] and in [8] was “inactive” each time. Besides, in [13], the call was inactive.

As for `CC1(C)C(/C=C(\Cl)C(F)(F)F)C1C(=O)OC(C#N)c1cccc(Oc2ccccc2)c1` (stereo not given), the Potency entry in [9], in assay [15], in assay [12], in [16], in assay [2] and in assay [10] was “inactive” in each case. In addition, the Potency result in [14], in assay [17], in [3], in [5], in assay [6] and in assay [7] was “inactive” throughout. The Potency result in assay [8] and in assay [18] was “inactive” throughout. For the same molecule, the Potency in assay [1] is 17.7 µM (active). For the same molecule, in assay [13], the result was inactive.

As for `CN(C)C(=S)S`, the Potency in assay [12] is 5.45 µM (active) and 7.76 µM (active); in assay [2], 0.386 µM (active); in assay [10] it was 612 nM (active) and 4.36 µM (active); in assay [3] it was 50 µM (active) and 1.09 µM (active) and 9.77 µM (active); in [5], 15.5 µM (active); in assay [7], 6.11 µM (active). In assay [8], the Potency was 38.9 µM (active). The Potency entry in assay [17], in assay [4] and in [6] was “inactive” in each case.

As to `c1ccc2cc3c(cc2c1)-c1cccc2cccc-3c12`, the Potency entry in [12], in [2], in [10], in assay [3], in assay [4] and in assay [5] was “inactive” in each case. Moreover, the Potency entry in assay [6], in assay [7] and in [8] was “inactive” each time.

As to `CC(C)(O)c1cnn2c(-c3ccc(F)c(-c4c(F)cccc4C#N)c3)cnc2n1`, the Potency result in assay [12], in assay [5], in assay [6] and in assay [8] was “inactive” each time. In addition, the Potency in [3] was 27.5 µM (active); in [11], 61.1 µM (active).

For the molecule `O=c1oc2ccccc2c(O)c1Cc1c(O)c2ccccc2oc1=O`, the call in assay [13] and in assay [19] was inactive. In addition, the Potency entry in assay [17], in [3], in assay [5], in assay [6] and in [8] was “inactive” each time. In addition, the Potency in assay [11] was 7.5 µM (active).

For `O=[N+]([O-])c1cc(C(F)(F)F)c(Cl)c([N+](=O)[O-])c1Cl`, the Potency was 7.76 µM (active) in assay [12]; 7.76 µM (active) in assay [2]; 38.9 µM (active) in assay [10]; 12.3 µM (active) in assay [3]; 21.9 µM (active) in assay [4]; 54.9 µM (active) in [5]. Also, the Potency is 12.3 µM (active) in assay [6], 27.3 µM (active) in assay [7] and 6.11 µM (active) in assay [11].
